Compound activity from PubChem BioAssay.
Sampled rows, rich in hits. Any-hit rate of the full collection: about 9.2%.
ELG1 DNA repair: ELG1-dependent DNA repair inhibition. Potency, µM (highest dose often 46.1 µM), usual class: inhibitors. HEK293T ELG1-luciferase reporter, luminescence, 16 h; DNA damage induced by 5-fluorouridine. hit rate 2.3% among 330,000; also: nearly all actives have a fitted effect of over 55% in size
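Luminescence from the luciferase reporter, measured 30 min after ONE-Glo reagent at room temperature, was the read-out. Beforehand, 2,000 cells per well were exposed for 16 hr at 37 °C to 5-fluorouridine together with compound or vehicle.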
SMN2 splice enh: increases expression of the SMN2 splice variant; HEK293 SMN2-luciferase splicing reporter, luminescence, 30-36 h; Potency, µM (titrated, usually from 46.1 µM), actives largely listed as activators; hit rate 2.8% among 210,000; also: nearly all actives have a fitted effect of over 55% in size
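HEK293 cells carry an SMN2 minigene-luciferase reporter in which exon 7 inclusion puts luciferase in frame. Cells were seeded at 2000 cells/well, attached for 10-12 hours, then exposed to compounds for 30-36 hours at 37C before ONE-Glo luminescence.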
Rab9 prom act: activates the Rab9 promoter | hit rate 2.8% among 320,000 | Huh7 Rab9 promoter-luciferase reporter, luminescence, 24 h | Potency, µM (titrated, usually from 9.22 µM), usual class: activators; also: nearly all actives have a fitted effect of over 60% in size
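Stable Rab9-luc Huh7, 1500 cells/well, 2 h settle; cmpd in DMSO, 24 h, 37 °C/5% CO2; luciferase reagent 10 min RT; luminescence.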
ELG1 genotox: induces genotoxicity in HEK293T cells with luciferase-tagged ELG1. HEK293T ELG1-luciferase reporter, luminescence, 16 h. Potency, µM (highest dose often 46 µM), most hits filed as activators. hit rate 1.3% among 330,000. AID 504466; also: nearly all actives have a fitted effect of over 60% in size
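Luminescence read-out: rising ELG1-luciferase signal, reflecting elevated ELG1 protein under genetic stress, flags genotoxic compounds. Cells were treated for 16 hr at 37 °C before ONE-Glo detection.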
FLuc modulator: counter-screen for miR-21 project: firefly luciferase inhibitors or activators. P08659. purified FLuc, Km substrates, luminescence inhibition. Potency, µM (series often up to 57.5 µM), most hits filed as inhibitors. hit rate 6.9% among 360,000. AID 588342; also: nearly all actives have a fitted effect of over 55% in size
Target sequence (P08659 whole entry, looked up): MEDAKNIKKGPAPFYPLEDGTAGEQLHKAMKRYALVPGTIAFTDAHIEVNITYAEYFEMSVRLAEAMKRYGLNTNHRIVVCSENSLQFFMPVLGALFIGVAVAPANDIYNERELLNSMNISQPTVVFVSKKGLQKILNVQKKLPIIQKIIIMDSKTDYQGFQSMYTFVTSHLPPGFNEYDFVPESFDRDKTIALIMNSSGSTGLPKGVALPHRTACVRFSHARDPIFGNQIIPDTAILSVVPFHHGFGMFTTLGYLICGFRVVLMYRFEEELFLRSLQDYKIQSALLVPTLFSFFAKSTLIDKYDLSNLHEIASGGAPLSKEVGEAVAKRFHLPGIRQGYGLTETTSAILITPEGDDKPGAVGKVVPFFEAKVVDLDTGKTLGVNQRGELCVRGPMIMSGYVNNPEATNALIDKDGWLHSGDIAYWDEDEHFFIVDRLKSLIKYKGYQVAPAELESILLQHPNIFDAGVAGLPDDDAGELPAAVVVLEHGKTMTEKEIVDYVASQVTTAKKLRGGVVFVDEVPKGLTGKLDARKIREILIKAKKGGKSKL
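Purified P. pyralis luciferase (10nM final) with 10uM D-luciferin and 10uM ATP (Km levels) in 50mM Tris acetate pH 7.5, 10mM Mg acetate, 0.01% Tween-20, 0.05% BSA; qHTS 6-point titration, ~60 µM downward; luminescence read.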
NPC1 prom act: activators of NPC1 promoter | Huh7 NPC1 promoter luciferase reporter, 24 h | Potency, µM (highest dose often 9.22 µM), most hits filed as activators | hit rate 2.4% among 320,000; also: nearly all actives have a fitted effect of over 60% in size
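Luciferase expression driven by the NPC1 promoter was measured in stably transfected Huh7 cells after a 24 h compound incubation, using a luciferase reagent and a luminescence read.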
Hits are given with their value. Calls follow the shape of the dose curve; as a rule, active = well fitted curve in the direction sought with a large enough effect; inconclusive = small, poorly fitted or top-dose-only effect, or another doubt; inactive = no such curve, though single readings can be large; an effect the other way counts as inactive or inconclusive.

`CC(=O)NCc1ccc(-c2csc(-c3cccs3)n2)cc1` gave ELG1 DNA repair inconclusive, Rab9 prom act 2.24µM, ELG1 genotox inconclusive, FLuc modulator 5.36µM and NPC1 prom act 2µM.
CCCCc1c(C)nc2c(OC)cccc2c1SCC(=O)O was read as ELG1 DNA repair inconclusive, Rab9 prom act inactive, ELG1 genotox inactive, FLuc modulator inactive and NPC1 prom act inactive.
O=C(CNc1cc(S(=O)(=O)N2CCOCC2)ccc1NCC1CCCO1)Nc1ccc(C(F)(F)F)cc1 (stereo not given) was read as ELG1 DNA repair inconclusive, Rab9 prom act inactive, ELG1 genotox inactive, FLuc modulator inactive and NPC1 prom act inactive.
`CNc1nnc(-c2ccc(N(C)C)cc2)s1` gave ELG1 DNA repair inconclusive, SMN2 splice enh 2.8µM, Rab9 prom act 0.45µM, ELG1 genotox inconclusive, FLuc modulator 2.1µM and NPC1 prom act 0.56µM.
Cc1ccc(-n2c(SCc3ccc([N+](=O)[O-])cc3)nc3ccccc3c2=O)cc1 was read as ELG1 DNA repair inactive, SMN2 splice enh inactive, Rab9 prom act inactive, ELG1 genotox inactive, FLuc modulator inactive and NPC1 prom act inactive.
Screening Cc1ccc(NC(=O)c2cccc(OCc3c(C)noc3C)c2)cc1 returned ELG1 DNA repair inactive, SMN2 splice enh inactive, Rab9 prom act inactive, ELG1 genotox inactive, FLuc modulator 24µM and NPC1 prom act inactive.
Screening CC1CCc2c(sc3[nH]c(=S)n(C)c(=O)c23)C1 (stereo not given) returned ELG1 DNA repair inconclusive, Rab9 prom act inactive, ELG1 genotox inactive, FLuc modulator 19µM and NPC1 prom act inactive.
Screening COCCn1c(CNC(=O)c2ccccc2C)nc2cccnc21 returned FLuc modulator inactive.
`CN(C)S(=O)(=O)c1cccc(NC(=O)c2ccc(COc3ccccc3)cc2)c1` gave ELG1 DNA repair 12µM, Rab9 prom act inactive, ELG1 genotox inactive, FLuc modulator inconclusive and NPC1 prom act inactive.
For COc1c(OC(C)=O)ccc(/C=N\NC(=O)c2ccc(Br)cc2)c1[N+](=O)[O-] the results were ELG1 DNA repair inconclusive, Rab9 prom act inactive, ELG1 genotox inactive, FLuc modulator inactive and NPC1 prom act inactive.
For COc1ccc2[nH]cc(/C=C/C(=O)c3ccccc3)c2c1 the results were ELG1 DNA repair inconclusive, Rab9 prom act 1.58µM, ELG1 genotox inconclusive, FLuc modulator 3.38µM and NPC1 prom act 3.16µM.
`COC(=O)c1ccc(COc2ccccc2/C=C(\C#N)C(=O)Nc2ccc(C)cc2)cc1` gave ELG1 DNA repair inconclusive, SMN2 splice enh inactive, Rab9 prom act 2.82µM, ELG1 genotox 20.6µM, FLuc modulator 8.49µM and NPC1 prom act inconclusive.
CC1CCN(C(=O)CSc2nc3ccccc3s2)CC1 was read as ELG1 DNA repair inconclusive, SMN2 splice enh inconclusive, Rab9 prom act 2.8µM, ELG1 genotox 12µM, FLuc modulator 12µM and NPC1 prom act 2.8µM.
For CC(OC(=O)c1ccc(F)cc1)C(=O)Nc1nc(-c2cccc([N+](=O)[O-])c2)cs1 (stereo not given) the results were ELG1 DNA repair inconclusive, SMN2 splice enh inactive, Rab9 prom act inactive, ELG1 genotox inactive, FLuc modulator inactive and NPC1 prom act inactive.
`c1ccn2cc(CSC3=NCCS3)nc2c1` gave ELG1 DNA repair inconclusive, SMN2 splice enh inconclusive, Rab9 prom act inconclusive, ELG1 genotox inconclusive, FLuc modulator 19µM and NPC1 prom act inconclusive.
`CC(C)Cn1c(=O)c2sccc2n2c(CCCC(=O)N3CCN(c4ccc(F)cc4)CC3)nnc12` gave FLuc modulator inactive.
`CCN(CC)c1ccc(NC(=O)CSc2nnc(C)c(=O)[nH]2)cc1` gave SMN2 splice enh inactive and FLuc modulator inconclusive.
`CC(=O)Nc1scc(C)c1-c1nc2ccccc2s1` gave ELG1 DNA repair inactive, Rab9 prom act inactive, ELG1 genotox inactive, FLuc modulator inactive and NPC1 prom act inactive.
For Cc1ccc(NC(=O)CCN2CCOCC2)cc1C the results were ELG1 DNA repair inactive, Rab9 prom act inactive, ELG1 genotox inactive, FLuc modulator inactive and NPC1 prom act inactive.
Screening Cc1ccc(NC(=O)c2ccc(OC(F)F)cc2)cc1S(=O)(=O)N(C)C returned ELG1 DNA repair inconclusive, SMN2 splice enh inactive, Rab9 prom act inactive, ELG1 genotox inactive, FLuc modulator 9.53µM and NPC1 prom act inactive.
`Brc1ccccc1-c1nnc(-c2cccnc2)o1` gave ELG1 DNA repair inconclusive, SMN2 splice enh inactive, Rab9 prom act inconclusive, ELG1 genotox 18.4µM, FLuc modulator 15.1µM and NPC1 prom act inconclusive.
`CC1=C(C#N)c2nc(N)c(C#N)c(C)c2/C1=C\c1ccc(-c2ccccc2C(=O)O)o1` gave ELG1 DNA repair 8.2µM, SMN2 splice enh inactive, Rab9 prom act inactive, ELG1 genotox inactive, FLuc modulator inconclusive and NPC1 prom act inactive.
CCN(c1cccc(C)c1)S(=O)(=O)c1cc(Br)cc2c1N(C(C)=O)C(C)C2 (stereo not given) was read as SMN2 splice enh inactive and FLuc modulator inactive.
CC1=C([N+](=O)[O-])C(c2ccc3c(c2)OCO3)N(C)C(=O)N1C (stereo not given) was read as ELG1 DNA repair inactive, Rab9 prom act inactive, ELG1 genotox inactive, FLuc modulator inactive and NPC1 prom act inactive.
For COc1ccc2cc(CN(CC3CCCO3)C(=O)Nc3ccccc3OC)c(=O)[nH]c2c1 (stereo not given) the results were ELG1 DNA repair 7.3µM, Rab9 prom act inactive, ELG1 genotox inactive, FLuc modulator inactive and NPC1 prom act inactive.
For COc1ccc(-n2nnc3c(=O)n(CC(=O)Nc4ccc5c(c4)OCCO5)cnc32)cc1OC the results were ELG1 DNA repair inconclusive, Rab9 prom act inactive, ELG1 genotox inconclusive, FLuc modulator inactive and NPC1 prom act inactive.
Screening O=c1sc2ccccc2n1COc1ccc(Cl)cc1 returned ELG1 DNA repair inconclusive, SMN2 splice enh inactive, Rab9 prom act inconclusive, ELG1 genotox inconclusive, FLuc modulator 19µM and NPC1 prom act inactive.
`CCCCN(Cc1ccccc1)S(=O)(=O)c1cc(Br)cc2c1N(C(C)=O)CC2` gave SMN2 splice enh inactive and FLuc modulator inactive.
`CC(=O)Nc1ccc(NC(=O)C2CCCCC2C(=O)O)cc1` (stereo not given) gave ELG1 DNA repair inactive, SMN2 splice enh inactive, Rab9 prom act inactive, ELG1 genotox inactive, FLuc modulator inactive and NPC1 prom act inactive.
Screening O=C(CSc1nnc2ccccn12)c1ccc(Cl)cc1 returned ELG1 DNA repair inconclusive, SMN2 splice enh inactive, Rab9 prom act 3.55µM, ELG1 genotox inconclusive, FLuc modulator inconclusive and NPC1 prom act inactive.
Screening Cc1noc(C)c1COC(=O)c1cc(C)n(-c2ccccc2)c1C returned ELG1 DNA repair inconclusive, SMN2 splice enh inactive, Rab9 prom act inconclusive, ELG1 genotox inconclusive, FLuc modulator 15µM and NPC1 prom act inactive.
Screening Cc1ccc(SCc2cn3cccnc3n2)cc1 returned ELG1 DNA repair inconclusive, SMN2 splice enh inactive, Rab9 prom act inactive, ELG1 genotox inconclusive, FLuc modulator inconclusive and NPC1 prom act inconclusive.
Screening COC(=O)c1c(NC(=O)c2c(OC)cccc2OC)sc2c1CCCC2 returned SMN2 splice enh inactive and FLuc modulator inconclusive.
For NC(=O)c1cnn2c(C(F)(F)F)cc(-c3ccccc3)nc12 the results were SMN2 splice enh inactive and FLuc modulator inactive.
CCOc1ccccc1CNC(=O)c1cc2oc3ccccc3c2n1CC was read as ELG1 DNA repair inconclusive, SMN2 splice enh inconclusive, Rab9 prom act inactive, ELG1 genotox inactive, FLuc modulator inactive and NPC1 prom act inactive.
